PubChem BioAssay (EPA / NIEHS)
Inconclusive results are not listed. Active and inactive are the calls of the source. How the source made its calls, unless noted: active means hit-call score of the fitted dose curve at least 0.9, where 1 is the maximum; inactive means score below 0.9.

What was measured:
[1] = CCTE_Harrill_HTTr_Viability_DMEM_6hr: (Pilot) CCTE's 6-hour Cell Viability Assessment for the High-Throughput Transcriptomics (HTTr) Platform, in MCF-7 cells cultured in DMEM + 10% fetal bovine serum, Harrill Lab (AID 2283973)
Outline: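 MCF-7 cells in DMEM + 10% FBS, eight-point dilution series, 6 h exposure. Membrane integrity by propidium iodide exclusion with high-content imaging; bidirectional fit versus DMSO.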

[2] = CCTE_Harrill_HTTr_Viability_DMEM_12hr: (Pilot) CCTE's 12-hour Cell Viability Assessment for the High-Throughput Transcriptomics (HTTr) Platform, in MCF-7 cells cultured in DMEM + 10% fetal bovine serum, Harrill Lab (AID 2283974)
Outline: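 MCF-7 cells in DMEM + 10% FBS exposed 12 h to an eight-point dilution series; membrane integrity scored by propidium iodide exclusion with high-content imaging, bidirectional fitting versus DMSO.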

[3] = CCTE_Harrill_HTTr_Viability_DMEM_24hr: (Pilot) CCTE's 24-hour Cell Viability Assessment for the High-Throughput Transcriptomics (HTTr) Platform, in MCF-7 cells cultured in DMEM + 10% fetal bovine serum, Harrill Lab (AID 2283975)
Outline: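 MCF-7 cells in DMEM with 10% FBS exposed for 24 hours to an eight-point dilution series. Membrane integrity by propidium iodide exclusion with high content imaging; bidirectional fit against DMSO.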

[4] = CCTE_Harrill_HTTr_Viability_PRF_DMEM_6hr: (Pilot) CCTE's 6-hour Cell Viability Assessment for the High-Throughput Transcriptomics (HTTr) Platform, in MCF-7 cells cultured phenol red-free DMEM + 10% charcoal-stripped fetal bovine serum, Harrill Lab (AID 2283976)
Source text: This is a cell-based assay that evaluates cell viability using high content imaging to evaluate membrane integrity using propidium iodide dye exclusion in a 384 well format.One of seven assay components measured from the CCTE_Harrill_HTTr_Viability assay. This was part of a pilot experiment. This is a cell-based assay that evaluates cell viability in MCF-7 cells cultured in phenol red-free DMEM + 10% charcoal-stripped fetal bovine serum. High content imaging is used to evaluate membrane integrity using propidium iodide dye exclusion. Measurements are taken at 6 hours after chemical dosing in 384-well format.The assay component endpoint CCTE_Harrill_HTTr_Viability_PRF_DMEM_6hr was analyzed with bidirectional fitting relation to DMSO as the negative control and baseline of activity. Using a type of viability reporter to understand changes in cytotoxicity, gain-of-signal activity can be used to evaluate membrane integrity using propidium iodide dye exclusion. To generalize the intended target to other relatable targets, this assay endpoint is annotated to cell cycle, where the subfamily is cytotoxicity.
Chemicals were tested in MCF7 cells in an eight point dilution series with a six hour exposure duration.

[5] = CCTE_Harrill_HTTr_Viability_PRF_DMEM_12hr: (Pilot) CCTE's 12-hour Cell Viability Assessment for the High-Throughput Transcriptomics (HTTr) Platform, in MCF-7 cells cultured in phenol red-free DMEM + 10% charcoal-stripped fetal bovine serum, Harrill Lab (AID 2283977)
Outline: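 MCF-7 cells in phenol red-free DMEM with 10% charcoal-stripped FBS exposed 12 hours to an eight-point dilution series. Viability assessed by high-content imaging of propidium iodide exclusion; bidirectional fit versus DMSO.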

THRA (gene 7067) = THRA (gene 7067) (UniProt P10827); assay: TOX21_TRA_COA_Antagonist_Followup_ratio: Tox21 Thyroid Hormone Receptor alpha Antagonism through Coactivator Recruitment Follow-Up Assay, Ratio (AID 2283953; active means hit-call score of the fitted dose curve at least 0.9, where 1 is the maximum)
Sequence of THRA (gene 7067) (P10827 whole entry, looked up, the tested form may be a part): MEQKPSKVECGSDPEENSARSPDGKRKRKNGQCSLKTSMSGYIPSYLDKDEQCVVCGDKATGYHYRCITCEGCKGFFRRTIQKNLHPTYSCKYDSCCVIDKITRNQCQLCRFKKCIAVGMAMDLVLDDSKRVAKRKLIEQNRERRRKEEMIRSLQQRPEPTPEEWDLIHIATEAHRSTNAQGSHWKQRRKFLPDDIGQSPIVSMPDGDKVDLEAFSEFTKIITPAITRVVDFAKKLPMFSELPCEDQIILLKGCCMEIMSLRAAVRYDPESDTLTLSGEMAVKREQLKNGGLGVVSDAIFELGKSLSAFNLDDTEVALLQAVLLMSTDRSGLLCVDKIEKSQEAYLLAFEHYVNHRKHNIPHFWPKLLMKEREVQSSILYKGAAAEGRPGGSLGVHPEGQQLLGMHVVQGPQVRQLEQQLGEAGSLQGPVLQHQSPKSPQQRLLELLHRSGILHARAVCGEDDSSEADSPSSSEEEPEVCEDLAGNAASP
Outline: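 This follow-up to the GH3 luciferase screen checks specificity in a cell-free format. It measures SRC-2 coactivator peptide binding to TRα LBD by TR-FRET and scores loss of ratio signal relative to DMSO.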

THRB (gene 7068) [6] = molecular target: THRB (gene 7068) (UniProt P10828); assay: TOX21_TRB_BLA_Antagonist_Followup_ratio: Tox21 Thyroid Hormone Receptor beta Antagonism Beta-lactamase (BLA) Follow-Up Assay, Ratio (AID 2283958; active means hit-call score of the fitted dose curve at least 0.9, where 1 is the maximum)
Sequence of THRB (gene 7068) (P10828 whole entry, looked up, the tested form may be a part): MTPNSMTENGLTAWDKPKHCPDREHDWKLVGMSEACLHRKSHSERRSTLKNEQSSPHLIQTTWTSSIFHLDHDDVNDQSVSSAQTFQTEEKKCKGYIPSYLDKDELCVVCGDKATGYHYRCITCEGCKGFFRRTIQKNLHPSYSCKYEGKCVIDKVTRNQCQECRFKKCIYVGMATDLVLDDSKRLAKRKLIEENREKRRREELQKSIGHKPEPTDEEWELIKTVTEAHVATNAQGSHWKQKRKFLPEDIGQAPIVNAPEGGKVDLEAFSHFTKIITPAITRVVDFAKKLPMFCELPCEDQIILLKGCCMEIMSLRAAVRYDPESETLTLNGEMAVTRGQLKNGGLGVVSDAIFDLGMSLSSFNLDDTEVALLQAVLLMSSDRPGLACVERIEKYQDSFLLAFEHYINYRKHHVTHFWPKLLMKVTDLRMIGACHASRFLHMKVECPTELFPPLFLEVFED
Outline: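 In this antagonist-mode follow-up, a stably integrated GAL4-TRβ LBD fusion drives a UAS-beta-lactamase reporter in HEK293T cells. Loss of ratio signal relative to DMSO after 18 h treatment indicates activity; parallel CellTiter-Glo flags cytotoxicity.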

[7] = TOX21_TRB_BLA_Antagonist_Followup_viability: Viability Assessment in the Tox21 Thyroid Hormone Receptor beta Antagonism Beta-lactamase (BLA) Follow-Up Assay (AID 2283961; active means hit-call score of the fitted dose curve at least 0.9, where 1 is the maximum)
Outline: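 In the same wells as the reporter read, cell health was gauged by CellTiter-Glo ATP luminescence, with signal loss indicating reduced viability. Cells had been exposed to test compounds for 18 h.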

THRB (gene 7068) [8] = molecular target: THRB (gene 7068) (UniProt P10828); assay: TOX21_TRB_COA_Antagonist_Followup_ratio: Tox21 Thyroid Hormone Receptor beta Antagonism through Coactivator Recruitment Follow-Up Assay, Ratio (AID 2283967; active means hit-call score of the fitted dose curve at least 0.9, where 1 is the maximum)
Source text: TOX21_TRb_COA_Antagonist_Followup is a secondary assay for specificity for the TOX21_TR_GH3_LUC_Agonist assay. The LanthaScreen TR-FRET TR coactivator assay kits were used to determine TR activity in a cell-free functional assay. A time-resolved fluorescence resonance energy transfer (TR-FRET) signal was indicative of coactivator (SRC-2) recruitment.TOX21_TRB_COA_Antagonist_Followup_ratio is assay component calculated in the TOX21_TRB_COA_Antagonist_Followup assay. The TR-FRET ratio of acceptor emission (ch2) to donor emission (ch1) is indicative of the resonance energy transfer to the fluorescein tag on the coactivator peptide following recruitment to the receptor.Data from the assay component TOX21_TRB_COA_Antagonist_Followup_ratio was analyzed into 1 assay endpoint. This assay endpoint, TOX21_TRB_COA_Antagonist_Followup_ratio, was analyzed in the positive analysis fitting direction relative to DMSO as the negative control and baseline of activity. Using a type of inducible reporter, loss-of-signal activity can be used to understand changes in the reporter gene as they relate to the gene THRB. Furthermore, this assay endpoint can be referred to as a primary readout, because this assay has produced multiple assay endpoints and this ratio serves a reporter gene function to understand target activity. […]

[9] = molecular target: Retinoic acid receptor RXR-alpha (Homo sapiens) (UniProt P19793); assay: TOX21_TR_RXR_BLA_Antagonist_Followup_ratio: Tox21 Thyroid Hormone Receptor beta Retinoid X Receptor alpha (RXRa) Antagonism Beta-lactamase (BLA) Follow-Up Assay, Ratio (AID 2283972; active means hit-call score of the fitted dose curve at least 0.9, where 1 is the maximum)
Sequence of Retinoic acid receptor RXR-alpha (Homo sapiens) (P19793 whole entry, looked up, the tested form may be a part): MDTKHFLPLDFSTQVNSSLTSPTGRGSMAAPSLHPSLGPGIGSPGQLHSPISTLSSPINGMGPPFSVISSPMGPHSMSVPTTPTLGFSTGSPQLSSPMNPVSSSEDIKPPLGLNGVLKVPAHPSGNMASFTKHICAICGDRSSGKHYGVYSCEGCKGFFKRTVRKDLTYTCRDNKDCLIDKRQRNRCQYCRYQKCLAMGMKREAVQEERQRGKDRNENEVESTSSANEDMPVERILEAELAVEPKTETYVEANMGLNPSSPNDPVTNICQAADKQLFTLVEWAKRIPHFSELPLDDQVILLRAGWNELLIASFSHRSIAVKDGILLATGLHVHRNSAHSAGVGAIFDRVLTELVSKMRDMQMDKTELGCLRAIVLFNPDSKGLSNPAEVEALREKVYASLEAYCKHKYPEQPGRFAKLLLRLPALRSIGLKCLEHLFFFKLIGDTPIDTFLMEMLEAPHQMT
Source text: GeneBLAzer RXRa-UAS-bla HEK293T assay (RXRa-bla) (ThermoFisherScientific Catalog No. K1697) was run in qHTS 1536 well format as a secondary assay for specificity of response in the TOX21_TR_GH3_LUC_Agonist assay.TOX21_TR_RXR_BLA_Antagonist_Followup_ratio is an assay readout measuring reporter gene via receptor activity and designed using inducible reporter (beta lactamase induction) detected with GAL4 b-lactamase reporter gene. The signal is derived from the ratio of cleaved (ch2) to uncleaved (ch1) reporter gene substrate used as the measure of target activity.Data from the assay component TOX21_TR_RXR_BLA_Antagonist_Followup_ratio was analyzed into 1 assay endpoint. This assay endpoint, TOX21_TR_RXR_BLA_Antagonist_Followup_ratio, was analyzed in the positive analysis fitting direction relative to DMSO as the negative control and baseline of activity. Using a type of inducible reporter, loss-of-signal activity can be used to understand changes in the reporter gene as they relate to the gene RXRA. Furthermore, this assay endpoint can be referred to as a primary readout, because this assay has produced multiple assay endpoints and this ratio serves a reporter gene function to understand target activity. To generalize the intended target to other relatable targets, this assay endpoint is annotated to the nuclear receptor intended target family, where subfamily is non-steroidal. […]

Measured: AC50

Cc1c(COC(=O)[C@@H]2[C@H](/C=C(\Cl)C(F)(F)F)C2(C)C)cccc1-c1ccccc1
inactive: [1] | [2] | [3] | [4] | [5]

CO/N=C(/C1=NOCCO1)c1ccccc1Oc1ncnc(Oc2ccccc2Cl)c1F
active: THRB (gene 7068) [6] 54.6 µM | [7] 38.3 µM
inactive: THRA (gene 7067) | THRB (gene 7068) [8] | [9]

C=CCOC(=O)C(C)(C)OC(=O)c1cc(-n2c(=O)cc(C(F)(F)F)n(C)c2=O)ccc1Cl
inactive: [1] | [2] | [3] | [4] | [5]

CC1(C)C(C=C(Cl)Cl)C1C(=O)OC(C#N)c1cccc(Oc2ccccc2)c1 (stereo not given)
inactive: [1] | [2] | [3] | [4] | [5]

CCOC(=O)C(C)OC(=O)c1cc(Oc2ccc(C(F)(F)F)cc2Cl)ccc1[N+](=O)[O-] (stereo not given)
inactive: [1] | [2] | [3] | [4] | [5]
